TMEM16A act – TMEM16A chloride channel activators or potentiators, primary screen, cell-based, HTS. B-score at 10 µM. HEK293 TMEM16A/YFP-H148Q/I152L, iodide quench fluorescence; hits give low values. Anoctamin-1 (Mus musculus), Q8BHY3. actives 0.3% (n = 340,000);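 active = fluorescence-ratio B-score plate-corrected deviation score at least 3 library SD below zero, with starting fluorescence score within 5 deviations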;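 also: channel opened by trigger with iodide after compound preincubation; score built on the fluorescence ratio of max minus min over baseline; more negative score means more quench and so TMEM16A activation or potentiation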
Target sequence (Q8BHY3 whole entry, looked up): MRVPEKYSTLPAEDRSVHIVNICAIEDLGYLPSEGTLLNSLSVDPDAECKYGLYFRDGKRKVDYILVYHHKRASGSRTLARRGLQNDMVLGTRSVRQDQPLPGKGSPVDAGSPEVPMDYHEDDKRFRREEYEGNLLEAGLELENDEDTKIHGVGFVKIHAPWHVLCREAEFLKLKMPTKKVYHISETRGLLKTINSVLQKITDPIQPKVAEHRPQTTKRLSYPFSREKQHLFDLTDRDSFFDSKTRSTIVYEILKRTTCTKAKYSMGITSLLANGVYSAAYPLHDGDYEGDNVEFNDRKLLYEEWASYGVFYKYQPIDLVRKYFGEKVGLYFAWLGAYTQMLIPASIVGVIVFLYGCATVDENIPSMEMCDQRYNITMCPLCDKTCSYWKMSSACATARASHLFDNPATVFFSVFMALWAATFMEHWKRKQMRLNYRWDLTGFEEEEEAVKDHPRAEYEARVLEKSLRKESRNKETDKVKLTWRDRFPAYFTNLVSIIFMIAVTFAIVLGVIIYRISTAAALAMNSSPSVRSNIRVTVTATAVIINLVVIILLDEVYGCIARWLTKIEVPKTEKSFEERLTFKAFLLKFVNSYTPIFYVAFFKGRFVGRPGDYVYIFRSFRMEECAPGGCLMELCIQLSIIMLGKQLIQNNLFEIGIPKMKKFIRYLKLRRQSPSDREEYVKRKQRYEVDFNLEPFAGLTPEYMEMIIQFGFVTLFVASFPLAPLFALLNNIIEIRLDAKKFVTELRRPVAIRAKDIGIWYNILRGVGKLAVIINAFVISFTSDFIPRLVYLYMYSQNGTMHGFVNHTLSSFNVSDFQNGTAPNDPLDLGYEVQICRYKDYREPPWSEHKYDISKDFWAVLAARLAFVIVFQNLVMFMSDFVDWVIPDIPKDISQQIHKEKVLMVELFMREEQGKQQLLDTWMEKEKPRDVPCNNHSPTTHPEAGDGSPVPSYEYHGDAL
TMEM16A inh – TMEM16A chloride channel inhibitors, primary screen, cell-based, HTS. Anoctamin-1 (Mus musculus), Q8BHY3. HEK293 TMEM16A/YFP iodide influx fluorescence, ionomycin. normalized B-score (activity score, 25-100; higher = stronger inhibition) at 10 µM. actives 1.2% (n = 310,000);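 active = ratio plate-corrected score three or more library SD toward inhibition, starting fluorescence score within five deviations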;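 also: score derived from kinetic fluorescence span divided by baseline fluorescence per well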
CRFBP-R2 agonist – agonists of CRF-BP/CRF-R2 complex, primary screen, cell-based, HEK293, calcium dye fluorescence, uHTS; CRF-binding protein / CRF receptor 2 complex (human); calcium dye fluorescence (FLIPR); percent of saturating CRF peptide response; activation, % at 13.2 µM; actives 0.46% (n = 350,000);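 active = activation of at least 50%, plus an integration ratio under a set limit after plate pattern correction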;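 also: plate controls were neutral control wells without compound for no effect and CRF at EC100 for full effect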
CRFBP-R2 block – antagonists of CRF-BP/CRF-R2 complex, primary screen, cell-based, HEK293, calcium dye fluorescence, uHTS | CRF-induced calcium fluorescence | inhibition, % at 11.8 µM | actives 0.59% (n = 350,000) | AID 588475, 2011;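 active = inhibition of the ligand-induced calcium signal above about 50% at the single tested concentration, limit read from the data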
NR3A LBD binder – binders of NR3A ligand-binding domain, primary screen, biophysical, differential scanning fluorimetry, uHTS; Tm shift relative to glycine control, % at 25 µM; Glutamate receptor ionotropic, NMDA 3A (GRIN3A) ligand-binding domain; NR3A LBD differential scanning fluorimetry, Tm shift; 0% = protein alone, 100% = glycine-bound protein; actives 2.5% (n = 340,000);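 active = melting temperature shift of at least 10% of the positive control shift, at one fixed dose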
MPTP block – mitochondrial permeability transition pore inhibitors, primary screen, biochemical, isolated mouse mitochondria, absorbance | actives 1.4% (n = 360,000) | Ca2+ swelling absorbance, 30 min | AID 602449, 2012 | inhibition, % at 10 µM;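 active = inhibition of 50% or more, scaled per plate between neutral and stimulator controls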;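 also: 0% = DMSO wells given calcium and 100% = 1 mM EGTA wells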
Rh123 counter – fluorescence retest of MPTP screen hits in isolated mitochondria, single concentration; shares compounds with MPTP block; membrane potential, Rhodamine 123 fluorescence; inhibition, % at 10 µM; actives 78% (n = 5,000); in the data active = inhibition above about 22%;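 also: 0% = DMSO vehicle and 100% = positive control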
Active calls of the source: *. Only some compounds are listed: those with a hit (about 5.1% of all), similar ones and a draw of the others.

CCC(C)NCCCOc1ccc(Cl)cc1C(C)(C)C (stereo unspecified) was read as TMEM16A act inactive, TMEM16A inh inactive, CRFBP-R2 agonist 0, CRFBP-R2 block 7, NR3A LBD binder 2 and MPTP block 0.
Screening CC(C)C[C@H]1CN([C@@H](Cc2ccc(O)cc2)CN2CCCC2CN2C(=S)NC[C@@H]2Cc2ccccc2)C(=S)N1CC1CCCCC1 (stereo partly specified) returned MPTP block 1.
COc1cc(F)ccc1-c1csc(C(O)c2ccccc2)n1 (stereo unspecified) was read as MPTP block 2.
For CC(C)(C)NC(=O)CSc1nc2ccc(NC(=O)CSc3nnc(N)s3)cc2s1 the results were TMEM16A act inactive, TMEM16A inh inactive, CRFBP-R2 agonist 1, CRFBP-R2 block 16, NR3A LBD binder -7, MPTP block 67* and Rh123 counter 25*.
O=C(Nc1ccc(Cl)c(Cl)c1)O/N=C/c1ccncc1 was read as TMEM16A act inactive, TMEM16A inh inactive, CRFBP-R2 agonist 2, CRFBP-R2 block 11, NR3A LBD binder 29*, MPTP block 104* and Rh123 counter 78*.
`CCC(CC)C(=O)Nc1ccc(Sc2ccc([N+](=O)[O-])cc2)cc1` gave TMEM16A act inactive, TMEM16A inh inactive, CRFBP-R2 agonist 2, CRFBP-R2 block 25, NR3A LBD binder -3, MPTP block 95* and Rh123 counter 77*.
`COc1ccc2cc(C3=CCCC3(C)C(=O)O)ccc2c1` (stereo unspecified) gave TMEM16A act inactive, CRFBP-R2 agonist -3, CRFBP-R2 block 15, NR3A LBD binder -7 and MPTP block 0.
O=C(O)/C=C/C(=O)Nc1cccc(C(F)(F)F)c1 was read as TMEM16A act inactive, TMEM16A inh inactive, CRFBP-R2 agonist -3, CRFBP-R2 block 12, NR3A LBD binder 0 and MPTP block -1.
Screening CC(C)Nc1nc2nonc2nc1Nc1ccccc1 returned TMEM16A act inactive, TMEM16A inh inactive, CRFBP-R2 agonist 7, CRFBP-R2 block 7, NR3A LBD binder 1, MPTP block 91* and Rh123 counter 81*.
`Cc1[nH]n(-c2ccccc2)c(=O)c1C(C[N+](=O)[O-])c1ccc(Br)cc1` (stereo unspecified) gave TMEM16A act inactive, TMEM16A inh 25*, CRFBP-R2 agonist 2, CRFBP-R2 block -22, NR3A LBD binder -10, MPTP block 73* and Rh123 counter 37*.
Screening O=c1c2ccccc2nc(COc2ccccc2)n1/N=C/c1ccc(O)cc1O returned TMEM16A act inactive, TMEM16A inh inactive, CRFBP-R2 agonist 0, CRFBP-R2 block -15, NR3A LBD binder 2 and MPTP block 2.
`O=C(C1CCC1)N1CCc2cc(S(=O)(=O)Nc3ccc4c(c3)OCCO4)ccc21` gave TMEM16A act inactive, TMEM16A inh inactive, CRFBP-R2 agonist 2, CRFBP-R2 block -9, NR3A LBD binder -17, MPTP block 65* and Rh123 counter 81*.
`O=S(=O)(c1ccccc1)c1cnn2c(C(F)(F)F)cc(-c3ccccc3)nc12` gave TMEM16A act inactive, TMEM16A inh inactive, CRFBP-R2 agonist 0, CRFBP-R2 block 15, NR3A LBD binder -2 and MPTP block 3.
Screening CCc1c(C(=O)Nc2cc(C)cc(C)c2)[nH]c(C)c1C(C)=O returned TMEM16A act inactive, TMEM16A inh inactive, CRFBP-R2 agonist 0, CRFBP-R2 block 2, NR3A LBD binder -12, MPTP block 79* and Rh123 counter 84*.
For CSc1cccc(NC(=O)/C=C/c2cccc(Cl)c2)c1 the results were TMEM16A act inactive, TMEM16A inh 100*, CRFBP-R2 agonist 1, CRFBP-R2 block -21, NR3A LBD binder 67*, MPTP block 73* and Rh123 counter 82*.
O=S(=O)(NCC(Nc1ccccc1)c1ccccc1)c1ccc(Cl)cc1 (stereo unspecified) was read as TMEM16A act inactive, TMEM16A inh inactive, CRFBP-R2 agonist 4, CRFBP-R2 block 9, NR3A LBD binder 17*, MPTP block 52* and Rh123 counter 74*.
For OCCCc1nc2n(n1)C(c1cccs1)C=C(c1ccc(Br)cc1)N2 (stereo unspecified) the results were TMEM16A inh inactive.
Screening CCC(NC(=O)CNC(=O)c1ccc2c(c1)OCO2)c1ccc(Br)cc1 (stereo unspecified) returned TMEM16A act inactive, CRFBP-R2 agonist 0, CRFBP-R2 block -16, NR3A LBD binder -1 and MPTP block 0.
Screening O=S(=O)(c1ccc(-c2csc(Nc3ccc(Br)cc3)n2)cc1)N1CCCC1 returned TMEM16A act inactive, TMEM16A inh inactive, CRFBP-R2 agonist -1, CRFBP-R2 block -9, NR3A LBD binder 25*, MPTP block 60* and Rh123 counter 56*.
For CN(C)CCNC(=O)C(=O)NCC1OCCN1S(=O)(=O)c1ccc([N+](=O)[O-])cc1 (stereo unspecified) the results were TMEM16A act inactive, TMEM16A inh inactive, CRFBP-R2 agonist 0, CRFBP-R2 block 12, NR3A LBD binder -1 and MPTP block -1.
Screening COc1ccccc1CNc1nc(NCCOc2ccccc2)c2sccc2n1 returned MPTP block 60* and Rh123 counter 91*.
`O=C(CNC(=O)c1ccccc1)NCCCSc1ccccc1` gave TMEM16A act inactive, CRFBP-R2 agonist -1, CRFBP-R2 block 16, NR3A LBD binder 0 and MPTP block 0.
Screening CCN(CC)CCCNC(=S)N1CCC(c2nc3ccccc3[nH]2)CC1 returned TMEM16A act inactive, TMEM16A inh inactive, CRFBP-R2 agonist -2, CRFBP-R2 block -2, NR3A LBD binder -1 and MPTP block 2.
For Cc1cccc(OCC(=O)N/N=C/c2sc(=O)n(Cc3cccc(C(=O)O)c3)c2Cl)c1 the results were TMEM16A act inactive, TMEM16A inh inactive, CRFBP-R2 agonist 0, CRFBP-R2 block 9, NR3A LBD binder -1 and MPTP block 0.

Assay outcomes as filed in PubChem BioAssay.
